# From PubChem BioAssay (Tox21)
# Records with an inconclusive call do not appear. A call without a number means that no potency is given here. Calls of active or inactive are those of the source. Unless noted, calls follow the shape of the full dose curve.
# How the values were obtained:
# [1] = target: Peroxisome proliferator-activated receptor delta (Homo sapiens) (UniProt Q03181); assay: qHTS assay to identify small molecule agonists of the peroxisome proliferator-activated receptor delta (PPARd) signaling pathway (AID 743212); conditions: HEK293H PPARd-UAS-bla, beta-lactamase FRET ratio, 17 h; series mostly up to 62.6 µM
# In short: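 HEK293H PPARd-bla cells; 5 h preincubation 37 C/5% CO2; compound (DMSO) 37 C; LiveBLAzer B/G FRET substrate 2 h RT; fluorescence intensity.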
# [2] = qHTS assay to identify small molecule antagonists of the peroxisome proliferator-activated receptor delta (PPARd) signaling pathway - cell viability counter screen (AID 743213; active = well fitted curve in the direction sought with a large enough effect in the repeat runs; an effect the other way counts as inactive or inconclusive; also: nearly all actives have a fitted effect of over 50% in size); conditions: PPARd-bla HEK293H viability, CellTiter-Glo luminescence, 17 h; series mostly up to 62 µM
# In short: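 HEK293H cells with the PPARd UAS-bla reporter, co-treated 17 h at 37 C with compounds and L165041 (300 nM final), were lysed with CellTiter-Glo. Luminescence indicated viable cell content.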
# [3] = target: Peroxisome proliferator-activated receptor delta (Homo sapiens) (UniProt Q03181); assay: qHTS assay to identify small molecule antagonists of the peroxisome proliferator-activated receptor delta (PPARd) signaling pathway (AID 743215; active = well fitted inhibition curve with a large enough effect in the signal ratio in the repeat runs, not every such curve was filed as active; the % refers to the signal ratio;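 also: cells stimulated with agonist L165041 at 300 nM final during compound exposure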); conditions: HEK293H PPARd-UAS-bla, beta-lactamase FRET ratio, antagonist, 17 h; series mostly up to 62 µM
# In short: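 Inhibition of L165041-driven (300 nM final) PPARd signaling is scored in HEK293H UAS-bla cells. Exposure lasts 17 h at 37 C; beta-lactamase activity is then read by FRET substrate fluorescence after 2 h at room temperature.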
# [4] = target: Bile acid receptor (Homo sapiens) (UniProt Q96RI1); assay: qHTS assay to identify small molecule antagonists of the farnesoid-X-receptor (FXR) signaling pathway (AID 743217; active = well fitted inhibition curve with a large enough effect in the signal ratio in the repeat runs, not every such curve was filed as active; the % refers to the signal ratio); conditions: HEK293T FXR-UAS-bla, beta-lactamase ratio, CDCA-stimulated, 16 h; series mostly up to 62.6 µM
# In short: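 Antagonist mode against 50 uM (final) chenodeoxycholic acid stimulation in FXR-bla HEK 293T cells, 16 h at 37 °C. Inhibition detected as reduced beta-lactamase activity via LiveBLAzer B/G FRET fluorescence after 2 h at room temperature.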
# [5] = qHTS assay to identify small molecule agonists of the farnesoid-X-receptor (FXR) signaling pathway - cell viability counter screen (AID 743218; active = well fitted curve in the direction sought with a large enough effect in the repeat runs; an effect the other way counts as inactive or inconclusive; also: nearly all actives have a fitted effect of over 45% in size); conditions: FXR-bla HEK293T viability, CellTiter-Glo luminescence, 16 h; series mostly up to 62.6 µM
# In short: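 Cytotoxicity counter-screen run in parallel, same wells: FXR-UAS-bla HEK 293T cells dosed 16 h at 37 C, viability read by CellTiter-Glo luminescence after 30 min at room temperature.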
# [6] = target: Bile acid receptor (Homo sapiens) (UniProt Q96RI1); assay: qHTS assay to identify small molecule agonists of the farnesoid-X-receptor (FXR) signaling pathway (AID 743220; active = well fitted activation curve with a large enough effect in the signal ratio in the repeat runs, not every such curve was filed as active; the % refers to the signal ratio); conditions: HEK293T FXR-UAS-bla, beta-lactamase FRET ratio, 16 h; series mostly up to 62.6 µM
# In short: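 Beta-lactamase reporter under UAS control in GeneBLAzer FXR HEK 293T cells (5000/well) measured with LiveBLAzer FRET substrate after 2 h at room temperature. Compound exposure lasted 16 h at 37C.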
# [7] = qHTS assay to identify small molecule antagonists of the farnesoid-X-receptor (FXR) signaling pathway - cell viability counter screen (AID 743221; active = well fitted cell-killing curve with a large enough effect in the repeat runs, not every such curve was filed as active; also: nearly all actives have a fitted effect of over 50% in size); conditions: FXR-bla HEK293T viability, CellTiter-Glo luminescence, 16 h; series mostly up to 62.6 µM
# In short: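 GeneBLAzer FXR-UAS-bla HEK 293T cells, compound plus chenodeoxycholic acid (50 uM final), 16 h at 37 C. CellTiter-Glo added to the same wells after the beta-lactamase read; luminescence read after 30 min at room temperature as viability.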
# [8] = qHTS assay to identify small molecule antagonists of the vitamin D receptor (VDR) signaling pathway - cell viability counter screen (AID 743225; active = well fitted curve in the direction sought with a large enough effect in the repeat runs; an effect the other way counts as inactive or inconclusive; also: nearly all actives have a fitted effect of over 50% in size); conditions: VDR-bla HEK293T viability, CellTiter-Glo luminescence, 16 h; series mostly up to 61 µM
# In short: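 VDR-UAS-bla HEK 293T cells were plated and incubated 4 h at 37C, then dosed with compound plus 3 nM (final) 1-alpha,25-dihydroxyvitamin D3 for 16 h. After the 2 h beta-lactamase read, viability in the same wells was read as CellTiter-Glo luminescence after 30 min at room temperature.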
# [9] = qHTS assay to identify small molecule agonists of the NFkB signaling pathway (AID 1159509; active = well fitted curve in the direction sought with a large enough effect in the signal ratio in the repeat runs, not every such curve was filed as active; the % refers to the signal ratio); conditions: NFkB-bla ME-180 cells, beta-lactamase FRET ratio, 5 h; series mostly up to 61 µM
# In short: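 ME-180 NFkB-bla, 2,000 cells/well, overnight plating; cpd pinned in DMSO, 5 h 37 C; B/G FRET substrate 1.5 h RT; ex 405, em 460/530 nm.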
# [10] = qHTS assay to identify small molecule agonists of the NFkB signaling pathway - cell viability counter screen (AID 1159515); conditions: NFkB-bla ME-180 viability, CellTiter-Glo luminescence, 5 h; series mostly up to 61 µM; also: nearly all actives have a fitted effect of over 55% in size
# In short: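 Multiplexed viability readout: after the 5 hr compound exposure and 1.5 hr FRET substrate step, CellTiter-Glo reagent went into the same NFkB-bla ME-180 wells; ATP luminescence was measured after 30 min at room temperature.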
# [11] = qHTS assay to identify small molecule agonists of the endoplasmic reticulum stress response signaling pathway (AID 1159516; active = well fitted activation curve with a large enough effect in the signal ratio in the repeat runs, not every such curve was filed as active; the % refers to the signal ratio); conditions: ESRE-bla HeLa, ER stress beta-lactamase reporter, 5 h; series mostly up to 61 µM
# In short: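 Tox21 10K library screened in quantitative HTS format on ESRE-bla HeLa cells, a beta-lactamase reporter under ER stress response element control; 5 hr treatment, FRET read.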
# [12] = qHTS assay to identify small molecule agonists of the endoplasmic reticulum stress response signaling pathway - cell viability counter screen (AID 1159517); conditions: ESRE-bla HeLa viability, CellTiter-Glo luminescence, 5 h; series mostly up to 61 µM; also: nearly all actives have a fitted effect of over 50% in size
# In short: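 HeLa cells carrying an ESRE-driven beta-lactamase reporter receive compound for 5 hr at 37 C. Cell viability is then gauged with CellTiter-Glo by luminescence, 30 min at room temperature.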
# [13] = qHTS assay to identify small molecule antagonists of the retinoid-related orphan receptor gamma (ROR-gamma) signaling pathway - cell viability counter screen (AID 1159520; active = well fitted curve in the direction sought with a large enough effect in the repeat runs; an effect the other way counts as inactive or inconclusive; also: nearly all actives have a fitted effect of over 50% in size; also: potency is read from the fitted curve at half-maximal effect); conditions: Tet-on RORgamma CHO cells viability, ATP luminescence, 16 h; series mostly up to 92.4 µM
# In short: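 Cytotoxicity was read from cellular ATP (CellTiter-Glo luminescence) after 16 hr at 37 C with 1 uM doxycycline induction. The inducer was added 2 hr after compound transfer to Tet-on ROR gamma CHO cells.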
# [14] = target: Nuclear receptor ROR-gamma (Homo sapiens) (UniProt P51449); assay: qHTS assay to identify small molecule antagonists of the retinoid-related orphan receptor gamma (ROR-gamma) signaling pathway (AID 1159521; active = well fitted curve in the direction sought with a large enough effect in the repeat runs; an effect the other way counts as inactive or inconclusive; also: nearly all actives have a fitted effect of over 50% in size; also: potency is read from the fitted curve at half-maximal effect); conditions: Tet-on RORgamma CHO cells, RORE-luciferase, 16 h; series mostly up to 92.4 µM
# In short: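 Tet-on ROR-gamma CHO cells with ROR response element-luciferase reporter; compounds added 2 hr before 1 uM doxycycline induction, then 16 hr at 37 C. Antagonism scored as decreased ONE-Glo luminescence.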
# [15] = qHTS assay to identify small molecule agonists of the AP-1 signaling pathway - cell viability counter screen (AID 1159525); conditions: ME-180 AP-1-bla cells viability, ATP luminescence, 5 h; series mostly up to 76.8 µM; also: nearly all actives have a fitted effect of over 55% in size; also: potency is read from the fitted curve at half-maximal effect
# In short: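 Luminescent ATP readout (Cell Titer Glo, 30 min RT), normalised to DMSO and tetra n-octyl ammonium bromide controls. Cells were ME-180 AP-1-bla in 0.5% dialyzed FBS Opti-MEM, with a 5 h, 37 °C compound exposure.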
# [16] = qHTS assay to identify small molecule agonists of the peroxisome proliferator-activated receptor delta (PPARd) signaling pathway - cell viability counter screen (AID 743211; active = well fitted curve in the direction sought with a large enough effect in the repeat runs; an effect the other way counts as inactive or inconclusive; also: nearly all actives have a fitted effect of over 55% in size; also: potency is read from the fitted curve at half-maximal effect); conditions: PPARd-bla HEK293H viability, CellTiter-Glo luminescence, 17 h; series mostly up to 62.6 µM
# In short: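 PPARd-bla HEK293H cells (3000/well) were pre-incubated 5 h at 37 C, then exposed to compound for 17 h at 37 C. After 2 h with LiveBLAzer substrate, CellTiter-Glo was added to the same wells; luminescence read after 30 min at room temperature.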
# [17] = qHTS assay to identify small molecule agonists of the vitamin D receptor (VDR) signaling pathway - cell viability counter screen (AID 743224; active = well fitted curve in the direction sought with a large enough effect in the repeat runs; an effect the other way counts as inactive or inconclusive; also: nearly all actives have a fitted effect of over 50% in size; also: potency is read from the fitted curve at half-maximal effect); conditions: VDR-bla HEK293T viability, CellTiter-Glo luminescence, 16 h; series mostly up to 62.6 µM
# In short: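 Viability is measured in the same wells as the VDR-bla reporter assay: after 16 h compound treatment and 2 h substrate loading, CellTiter-Glo is added and luminescence read 30 min later.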
# [18] = qHTS assay to identify small molecule agonists of the AP-1 signaling pathway (AID 1159526); conditions: ME-180 (cervical carcinoma) AP-1-bla reporter, beta-lactamase FRET ratio, 5 h; series mostly up to 76.8 µM
# [19] = target: Vitamin D3 receptor (Homo sapiens) (UniProt P11473); assay: qHTS assay to identify small molecule agonists of the vitamin D receptor (VDR) signaling pathway (AID 743222); conditions: HEK293T VDR-UAS-bla, beta-lactamase FRET ratio, 16 h; series mostly up to 63.5 µM
# In short: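 Quantitative HTS agonist-mode screen: compounds in DMSO were pin-transferred onto VDR-bla cells and incubated 16 h at 37C, 5% CO2. Reporter activity was detected with LiveBLAzer B/G FRET substrate after 2 h at room temperature.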
# [20] = target: Vitamin D3 receptor (Homo sapiens) (UniProt P11473); assay: qHTS assay to identify small molecule antagonists of the vitamin D receptor (VDR) signaling pathway (AID 743223; active = well fitted inhibition curve with a large enough effect in the signal ratio in the repeat runs, not every such curve was filed as active; the % refers to the signal ratio); conditions: VDR-UAS-bla HEK293T, beta-lactamase FRET ratio, 16 h; series mostly up to 61 µM
# In short: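 VDR-bla cells were treated with compound plus 3 nM final 1alpha,25-dihydroxyvitamin D3 for 16 h at 37C. Beta-lactamase reporter read by B/G FRET substrate fluorescence after 2 h at room temperature. qHTS format.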
# Chain of Bile acid receptor (Homo sapiens) (Q96RI1 whole entry, looked up): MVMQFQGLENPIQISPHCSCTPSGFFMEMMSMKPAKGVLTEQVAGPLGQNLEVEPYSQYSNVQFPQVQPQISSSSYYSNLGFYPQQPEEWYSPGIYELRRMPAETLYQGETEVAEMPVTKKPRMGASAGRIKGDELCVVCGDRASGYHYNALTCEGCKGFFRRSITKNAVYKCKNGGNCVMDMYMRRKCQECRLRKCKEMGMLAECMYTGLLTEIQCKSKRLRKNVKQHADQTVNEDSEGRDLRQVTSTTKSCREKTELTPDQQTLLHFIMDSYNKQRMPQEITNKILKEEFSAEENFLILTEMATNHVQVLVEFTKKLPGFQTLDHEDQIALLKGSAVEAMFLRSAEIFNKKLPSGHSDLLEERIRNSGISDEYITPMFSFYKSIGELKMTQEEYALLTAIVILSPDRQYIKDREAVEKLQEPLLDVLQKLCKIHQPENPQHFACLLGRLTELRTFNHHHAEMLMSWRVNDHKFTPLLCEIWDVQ
# Chain of Vitamin D3 receptor (Homo sapiens) (P11473 whole entry, looked up): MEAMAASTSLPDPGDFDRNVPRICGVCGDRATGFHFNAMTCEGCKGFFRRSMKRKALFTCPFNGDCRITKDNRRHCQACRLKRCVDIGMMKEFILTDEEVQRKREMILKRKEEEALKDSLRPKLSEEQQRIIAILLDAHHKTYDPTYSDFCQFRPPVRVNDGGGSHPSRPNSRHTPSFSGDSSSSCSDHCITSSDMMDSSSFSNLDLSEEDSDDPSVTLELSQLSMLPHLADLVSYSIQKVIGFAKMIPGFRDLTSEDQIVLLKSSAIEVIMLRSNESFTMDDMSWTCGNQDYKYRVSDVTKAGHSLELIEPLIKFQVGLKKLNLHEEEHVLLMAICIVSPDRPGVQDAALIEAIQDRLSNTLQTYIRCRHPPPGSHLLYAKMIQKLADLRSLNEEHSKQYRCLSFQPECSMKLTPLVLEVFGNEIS
# Chain of Peroxisome proliferator-activated receptor delta (Homo sapiens) (Q03181 whole entry, looked up): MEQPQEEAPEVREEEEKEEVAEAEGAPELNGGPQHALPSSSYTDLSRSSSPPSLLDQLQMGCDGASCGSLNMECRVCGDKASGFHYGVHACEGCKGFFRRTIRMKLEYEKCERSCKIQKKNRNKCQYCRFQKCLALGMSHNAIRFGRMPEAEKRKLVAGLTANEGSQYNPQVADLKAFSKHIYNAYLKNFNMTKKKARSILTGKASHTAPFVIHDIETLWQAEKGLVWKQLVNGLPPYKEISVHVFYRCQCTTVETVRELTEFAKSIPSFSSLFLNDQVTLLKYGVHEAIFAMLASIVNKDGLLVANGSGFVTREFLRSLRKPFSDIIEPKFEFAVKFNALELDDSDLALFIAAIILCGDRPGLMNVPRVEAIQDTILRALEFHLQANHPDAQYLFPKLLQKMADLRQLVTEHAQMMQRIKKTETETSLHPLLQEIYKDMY
Structure (SMILES),outcome [1],outcome [2],outcome [3],Potency [4],Potency [5],outcome [6],outcome [7],outcome [8],outcome [9],outcome [10],outcome [11],Potency [12],Potency [13],Potency [14],Potency [15],Potency [16],Potency [17],outcome [18],outcome [19],outcome [20]
CCCCc1ccc(O)cc1,inactive,inactive,inactive,inactive,inactive,inactive,inactive,inactive,inactive,inactive,inactive,inactive,inactive,inactive,inactive,,,,,
ClCCCN1CCN(c2cccc(Cl)c2)CC1,inactive,inactive,inactive,,,,inactive,,inactive,inactive,inactive,inactive,inactive,inactive,inactive,inactive,inactive,,,
CCOC(=O)C(c1c(O)c2ccccc2oc1=O)c1c(O)c2ccccc2oc1=O,inactive,inactive,inactive,,,,inactive,,inactive,inactive,inactive,inactive,inactive,inactive,inactive,,inactive,inactive,,
CN1CCC(N(Cc2ccccc2)c2ccccc2)CC1,inactive,,inactive,,,,inactive,inactive,inactive,inactive,inactive,inactive,inactive,inactive,inactive,26.6 µM (active),inactive,,inactive,inactive
O=C(NCO)NCO,inactive,inactive,,,,,inactive,inactive,inactive,inactive,inactive,inactive,inactive,inactive,inactive,,inactive,inactive,inactive,
BrCCCCCCBr,inactive,inactive,,,,,inactive,inactive,inactive,inactive,inactive,inactive,inactive,inactive,inactive,inactive,inactive,,inactive,
OCCSCSCCO,inactive,inactive,inactive,,inactive,,inactive,,inactive,inactive,inactive,inactive,inactive,inactive,inactive,,inactive,inactive,inactive,inactive
CCCCOP(=O)(O)OCCCC,inactive,inactive,inactive,inactive,,inactive,inactive,inactive,inactive,inactive,inactive,inactive,inactive,inactive,inactive,,,inactive,,
CCCCP(CCCC)CCCC,inactive,inactive,inactive,inactive,inactive,,inactive,inactive,inactive,inactive,inactive,inactive,inactive,inactive,inactive,,inactive,inactive,inactive,inactive
CC1COC2(c3ccccc3Cl)c3cc(Cl)ccc3NC(=O)CN12 (configuration not stated),inactive,inactive,inactive,,,,inactive,inactive,inactive,inactive,inactive,inactive,inactive,inactive,inactive,inactive,inactive,,inactive,inactive
O=P(O)(Oc1ccccc1)Oc1ccccc1,,inactive,,inactive,inactive,inactive,inactive,inactive,inactive,inactive,inactive,inactive,inactive,inactive,inactive,,,inactive,,inactive
CCCCc1c(C)nc(NCC)[nH]c1=O,inactive,inactive,inactive,,,,inactive,inactive,inactive,inactive,inactive,inactive,inactive,,inactive,inactive,inactive,inactive,inactive,
CCN(CC)C(C)C(=O)c1ccccc1 (configuration not stated),inactive,,inactive,,inactive,,inactive,inactive,inactive,inactive,inactive,inactive,inactive,,inactive,inactive,inactive,inactive,,
C[C@H]1CCC[C@H](O)CCCCCc2cc(O)cc(O)c2C(=O)O1,inactive,inactive,inactive,,,,inactive,inactive,inactive,inactive,inactive,inactive,inactive,,inactive,inactive,inactive,inactive,,
CC1=C(C(=O)Nc2ccccc2)S(=O)(=O)CCO1,,,,,,,,,inactive,inactive,inactive,inactive,inactive,27.3 µM (active),,54.9 µM (active),,inactive,,
C[C@]12CC[C@H]3[C@@H](CC=C4C[C@@H](O)CC[C@@]43C)[C@@H]1CC[C@@H]2O,,inactive,,,inactive,,inactive,inactive,inactive,inactive,inactive,inactive,inactive,,inactive,inactive,,inactive,inactive,inactive
C#CCN1C(=O)COc2cc(F)c(N3C(=O)C4=C(CCCC4)C3=O)cc21,inactive,inactive,inactive,,inactive,,inactive,,inactive,inactive,inactive,inactive,inactive,,inactive,,inactive,inactive,inactive,inactive
COP(=S)(OC)Oc1c(Cl)cc(C)cc1Cl,inactive,inactive,inactive,,inactive,,inactive,inactive,inactive,inactive,inactive,inactive,inactive,,inactive,inactive,inactive,inactive,inactive,inactive
C=CCC1=C(C)[C@@H](OC(=O)[C@@H]2[C@@H](C=C(C)C)C2(C)C)CC1=O,,inactive,,,,,inactive,,inactive,inactive,inactive,inactive,54.5 µM (active),27.3 µM (active),49 µM (active),,38.9 µM (active),,inactive,
